Results on eleven compounds are retold here after PubChem BioAssay (NCATS).

Where “and” joins values, the source holds several entries; their conditions need not be identical. Equal values may be shown once. Records with an inconclusive call do not appear. More than one record can exist for a structure, and the calls need not agree. A number with no mark means an inactive call. Calls of active or inactive are those of the source. Calls come from the whole dose curve; as a rule, active = well fitted curve in the direction sought with a large enough effect; inconclusive = small, poorly fitted or top-dose-only effect, or another doubt; inactive = no such curve, though single readings can be large; an effect the other way counts as inactive or inconclusive.

Assay [1] has as its system MKL-1. Kind of assay: qHTS assay to identify novel small-molecules to repurpose for Merkel cell carcinoma treatment (AID 1296009). Note: nearly all actives have a fitted effect of over 60% in size. The conditions noted are these: MCC and control cell lines, CellTiter-Glo viability, 72 h; series mostly up to 46 µM. The gist of the method:
(§1)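 Viability readout: ATP luminescence (CellTiter-Glo) after 72 hr drug exposure at 37 degree celsius. Dose-response format was 8 points for NPC and 11 points for MIPE; data normalized to in-plate controls.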

The subject of assay [2] is MKL-2. The assay is described as above. The conditions noted are these: MCC and control cell lines, CellTiter-Glo viability, 72 h; series mostly up to 46 µM. The gist of the method: as §1
For assay [3], the system named is UISO. The assay is described as above. To be noted: MCC and control cell lines, CellTiter-Glo viability, 72 h; series mostly up to 46 µM. The gist of the method:
as §1

The test system of assay [4] is WaGa. Described as above. The conditions noted are these: MCC and control cell lines, CellTiter-Glo viability, 72 h; series mostly up to 46 µM. The gist of the method:
as §1

Assay [5] relates to C33A. Nature of the assay: Primary qHTS to identify gynecologic anti-cancer compounds using libraries of approved drugs and bioactive compounds (AID 1345084). Note: nearly all actives have a fitted effect of over 55% in size. To be noted: Gynecologic cancer cell panel viability, ATPlite luminescence, 48 h; series mostly up to 57.5 µM. In short, it runs like this:
(§2)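 Five-point cytotoxicity, 48 h drug exposure at 37 C, 5% CO2, on cells seeded 16 h beforehand. ATP content read by ATPlite luminescence.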

Assay [6] concerns CAOV3. The assay is described as above. To be noted: Gynecologic cancer cell panel viability, ATPlite luminescence, 48 h; series mostly up to 57.5 µM. The gist of the method:
as §2

The subject of assay [7] is CASKI. The description is as above. To be noted: Gynecologic cancer cell panel viability, ATPlite luminescence, 48 h; series mostly up to 57.5 µM. In short, it runs like this:
as §2

For assay [8], the system named is Es-2. The description is as above. To be noted: Gynecologic cancer cell panel viability, ATPlite luminescence, 48 h; series mostly up to 57.5 µM. The gist of the method:
as §2

Assay [9] deals with HeLa. The assay is described as above. The conditions noted are these: Gynecologic cancer cell panel viability, ATPlite luminescence, 48 h; series mostly up to 57.5 µM. The gist of the method: as §2
The test system of assay [10] is Hek293T. Described as above. To be noted: Gynecologic cancer cell panel viability, ATPlite luminescence, 48 h, control line for the selectivity index; series mostly up to 57.5 µM. The gist of the method: as §2
In assay [11] the test system is JEG-3. The description is as above. To be noted: Gynecologic cancer cell panel viability, ATPlite luminescence, 48 h; series mostly up to 57.5 µM. In short, it runs like this:
as §2

In assay [12] the test system is OV90. The description is as above. To be noted: Gynecologic cancer cell panel viability, ATPlite luminescence, 48 h; series mostly up to 57.5 µM. In short, it runs like this: as §2
Assay [13] relates to PA-1. The description is as above. To be noted: Gynecologic cancer cell panel viability, ATPlite luminescence, 48 h; series mostly up to 57.5 µM. In short, it runs like this: as §2
Assay [14] relates to SKOV3. Described as above. To be noted: Gynecologic cancer cell panel viability, ATPlite luminescence, 48 h; series mostly up to 57.5 µM. The gist of the method: as §2
For assay [15], the system named is Tov-21-G. The assay is described as above. To be noted: Gynecologic cancer cell panel viability, ATPlite luminescence, 48 h; series mostly up to 57.5 µM. In short, it runs like this:
as §2

Assay [16] has as its system Tov112D. The description is as above. To be noted: Gynecologic cancer cell panel viability, ATPlite luminescence, 48 h; series mostly up to 57.5 µM. In short, it runs like this: as §2
Assay [17] is described as follows: Drug repurposing screens with cells derived from glioblastoma tumor samples (AID 1345199). Note: nearly all actives have a fitted effect of over 40% in size. The conditions noted are these: GBM patient neurospheres viability, ATP luminescence, 48 h. In short, it runs like this: (§3)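 Primary testing used CD133+ neurospheres from four GBM patients, seven concentrations, 48 h exposure and ATP-based viability; confirmation added three slower-growing patient lines.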

The subject of assay [18] is astro. The description is as above. To be noted: viability, ATP luminescence, 48 h; series mostly up to 45.9 µM. In short, it runs like this:
as §3

Setting [19] is: at 20 µM (top of the series), tumour line C.
Setting [20] is: at 21.2 µM (top of the series), tumour line B.
Where [21] appears, read: at 21.2 µM (top of the series), tumour line D.
Where [22] appears, read: at 21.3 µM (top of the series), tumour line A.
The mark [23] stands for this setting: at 45.9 µM (top of the series), tumour line B.
The mark [24] stands for this setting: at 45.9 µM (top of the series), tumour line D.
[25] abbreviates: at 46.1 µM (top of the series), tumour line C.
Where [26] appears, read: at 46 µM (top of the series), tumour line A.
% is set by controls: 0 for no effect and ±100 for the full control effect; potency is the fitted concentration of half-maximal effect.

As for `Cc1cccc(Nc2ccncc2S(=O)(=O)NC(=O)NC(C)C)c1`, the Potency result in assay [1], in [2], in [3], in assay [4], in assay [5] and in assay [6] was “inactive” throughout. Also, the Potency result in assay [7], in [8], in [9], in assay [10], in assay [11] and in assay [12] was “inactive” in each case. Moreover, the Potency entry in assay [13], in assay [14], in assay [15], in [16] and in assay [18] was “inactive” each time. For the same compound, the activity, negative = cell killing in assay [17] (setting [19]) is -12.8%; in assay [17] (setting [20]), -1.96%; in assay [17] (setting [21]), -26%; in assay [17] (setting [22]), -11%.
In the case of `NS(=O)(=O)c1cc2c(cc1Cl)NC(C(Cl)Cl)NS2(=O)=O` (configuration not stated), the Potency entry in assay [1], in [2], in assay [3], in assay [4], in [5] and in assay [6] was “inactive” throughout. Besides, the Potency entry in assay [7], in assay [8], in assay [9], in assay [10], in [11] and in [12] was “inactive” each time. The Potency entry in [13], in [14], in [15], in assay [16] and in [18] was “inactive” throughout. Besides, the activity, negative = cell killing in assay [17] (setting [19]) was 6.84%; in assay [17] (setting [20]), -4.6%; in [17] (setting [21]), -11.1%; in assay [17] (setting [22]), -6.45%.
Turning to `COC(=O)Nc1nc2ccc(C(=O)c3ccccc3)cc2[nH]1`, the Potency in [3] was 4.18 µM (active); in [8] it was 2.82 µM (active); in [9], 1 µM (active); in [12] it was 8.91 µM (active); in assay [13], 1.41 µM (active); in assay [16], 1.58 µM (active). For the same compound, the Potency in assay [17] (tumour line A) is 0.158 µM (active). In addition, the Potency entry in assay [6] was “inactive”. In addition, the activity, negative = cell killing in assay [17] (setting [19]) is -22.4%.
`CCn1cc(C(=O)O)c(=O)c2cc(F)c(N3CCNCC3)cc21`: the Potency entry in assay [1], in [2], in assay [3], in assay [4], in assay [6] and in assay [7] was “inactive” throughout. Moreover, the Potency entry in [8], in assay [9], in assay [10], in assay [11], in assay [12] and in assay [13] was “inactive” in each case. Moreover, the Potency entry in assay [14], in assay [15], in assay [16] and in assay [18] was “inactive” each time. Also, the activity, negative = cell killing in [17] (setting [19]) is 2.43%; in assay [17] (setting [20]) it was -7.83%; in [17] (setting [21]), -12%; in assay [17] (setting [22]), -21.7%; in assay [17] (setting [23]), 1.94%; in assay [17] (setting [24]), 2.4%. In assay [17] (setting [25]), the activity, negative = cell killing was -8.69%.
On to `CCN[C@H]1C[C@H](C)S(=O)(=O)c2sc(S(N)(=O)=O)cc21`, for which the Potency entry in [1], in [2], in assay [3], in assay [4], in assay [5] and in assay [7] was “inactive” in each case. Also, the Potency result in assay [8], in assay [9], in assay [10], in assay [11], in [12] and in assay [13] was “inactive” each time. The Potency result in assay [14], in assay [15], in assay [16] and in assay [18] was “inactive” each time. For the same compound, the activity, negative = cell killing in assay [17] (setting [23]) is -1.09%; in assay [17] (setting [24]), 3.44%; in assay [17] (setting [25]), -27%.
In the case of `Clc1ccccc1CN1CCc2sccc2C1`, the Potency result in [1], in assay [2], in [3], in assay [4], in assay [5] and in [7] was “inactive” each time. The Potency result in assay [8], in assay [10], in assay [11], in assay [12], in assay [14] and in assay [15] was “inactive” each time. In addition, the Potency entry in [16] and in assay [18] was “inactive” in each case. Moreover, the activity, negative = cell killing in assay [17] (setting [23]) was -14.5%; in [17] (setting [24]) it was -10.5%; in assay [17] (setting [25]), 4.64%.
`N=C(N)c1ccc(OCCCCCOc2ccc(C(=N)N)cc2)cc1`: the Potency result in [6], in assay [7], in [8], in assay [11], in assay [15] and in assay [16] was “inactive” each time. Moreover, the Potency in assay [13] is 5.01 µM (active).
On to `Nc1nc(F)nc2c1ncn2[C@@H]1O[C@H](CO)[C@@H](O)[C@@H]1O`, for which the Potency in [1] was 16.8 µM (active); in assay [3] it was 13.3 µM (active) and 935 nM (active); in [4], 10.6 µM (active) and 935 nM (active); in assay [16], 17.8 µM (active); in assay [17] (tumour line A), 10 µM (active); in [17] (tumour line D), 20 µM (active). In addition, the Potency result in assay [6], in assay [7], in [9], in assay [10], in assay [11] and in [12] was “inactive” throughout. The Potency entry in assay [13], in assay [14] and in assay [18] was “inactive” in each case. In addition, the activity, negative = cell killing was -27.2% in [17] (setting [23]); -19% and -29.8% in assay [17] (setting [25]).
As for `Cc1ncc([N+](=O)[O-])n1CCO`, the Potency entry in [5], in [6], in assay [7], in assay [8], in [10] and in [11] was “inactive” throughout. Also, the Potency result in assay [12], in [13], in assay [14], in assay [15], in [16] and in assay [18] was “inactive” throughout. Also, the activity, negative = cell killing in [17] (setting [23]) is -7.77%; in [17] (setting [24]), 10.9%; in [17] (setting [26]), -19.2%; in assay [17] (setting [25]) it was 12.6%.
For the compound `NC1(c2ccc(-c3nc4ccn5c(=O)[nH]nc5c4cc3-c3ccccc3)cc2)CCC1`, the Potency was 20.9 µM (active) in [1]; 13.3 µM (active) in assay [2]; 13.2 µM (active) in assay [3]; 16.6 µM (active) and 26.6 µM (active) in [4]; 3.55 µM (active) in assay [10]; 2 µM (active) in assay [12]. Besides, the Potency in assay [13] is 22.4 µM (active); in assay [14], 11.2 µM (active). In addition, the Potency entry in assay [5], in assay [6], in assay [8], in assay [9] and in assay [16] was “inactive” each time.
Take `Cc1noc(NS(=O)(=O)c2ccc(N)cc2)c1C`: the Potency result in assay [1], in [2], in assay [3], in assay [4], in [5] and in assay [7] was “inactive” each time. Moreover, the Potency entry in assay [8], in [10], in assay [11], in [12], in [13] and in assay [14] was “inactive” throughout. Besides, the Potency entry in assay [15], in assay [16] and in [18] was “inactive” throughout. In addition, the activity, negative = cell killing was -5.33% and -3.65% in assay [17] (setting [23]); -24.3% and -9.55% in assay [17] (setting [24]); -16.5% in assay [17] (setting [26]); -22.2% and -6.01% in [17] (setting [25]).
